An excerpt weighted towards active compounds, which were near 3.5% of everything screened.
MITF inh: MITF inhibitors, primary screen, biochemical, AlphaScreen, human; Microphthalmia-associated transcription factor (Homo sapiens), O75030; AlphaScreen MITF homodimerization, bead proximity signal; inhibition, % at 2.6 µM; 650,000 compounds, 0.91% hits; AID 1259374, 2018; in the data active = inhibition above about 50%;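 note: 0% = vehicle wells with protein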
Target sequence (O75030 whole entry, looked up): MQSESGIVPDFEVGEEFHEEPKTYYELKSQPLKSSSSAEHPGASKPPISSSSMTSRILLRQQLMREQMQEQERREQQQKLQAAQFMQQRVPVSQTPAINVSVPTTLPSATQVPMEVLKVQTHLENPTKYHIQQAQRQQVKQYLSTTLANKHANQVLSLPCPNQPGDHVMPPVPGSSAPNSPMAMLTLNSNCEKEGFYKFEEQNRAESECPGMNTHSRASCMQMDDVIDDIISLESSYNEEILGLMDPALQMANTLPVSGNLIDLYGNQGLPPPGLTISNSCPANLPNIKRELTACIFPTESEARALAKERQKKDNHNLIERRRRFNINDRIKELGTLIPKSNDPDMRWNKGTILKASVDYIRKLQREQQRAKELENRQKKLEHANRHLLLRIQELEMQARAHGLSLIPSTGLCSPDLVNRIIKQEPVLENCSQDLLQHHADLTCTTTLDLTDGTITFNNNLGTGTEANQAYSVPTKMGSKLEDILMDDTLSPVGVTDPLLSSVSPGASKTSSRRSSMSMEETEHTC
FBW7 activator: FBW7 E3 ligase activators, primary screen, biochemical, AlphaScreen, human. F-box/WD repeat-containing protein 7 (Homo sapiens), Q969H0. AlphaScreen FBW7–phospho-cyclin E peptide binding, activator screen. normalized activity (activation), % at 26.1 µM. 650,000 compounds, 0.13% hits. AID 1259310, 2017; in the data active = normalized activity above about 1.9%;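 note: purified mutant Fbw7 with reduced substrate affinity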
TEAD-YAP inh: TEAD-YAP interaction inhibition, primary screen, TEAD-YAP interaction inhibitor project, luminescence, HEK-TIYL cells | TEAD-Gal4/YAP UAS-luciferase luminescence | inhibition, % at 9.12 µM | 640,000 compounds, 1.4% hits; in the data active = inhibition above about 32%;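 note: 0% = median of test compound wells and 100% = reference inhibitor wells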
GPR151 ag: activators of human GPR151, primary screen, cell-based, PathHunter beta-arrestin, luminescence; G-protein coupled receptor 151 (Homo sapiens), Q8TDV0; PathHunter beta-arrestin GPR151 cells; AID 1508602, 2020; activation, % at 11.2 µM; 650,000 compounds, 1% hits; in the data active = activation above about 4.9%;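 note: 0% = median of compound wells and 100% = cells with positive control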
MITF confirm: MITF inhibitors, retest of hits, confirmation, biochemical, AlphaScreen, triplicate | shares compounds with MITF inh | AlphaScreen MITF homodimerization, biotin/His-MITF beads | inhibition, % at 2.6 µM | 4,700 compounds, 16% hits;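 active = inhibition above a cutoff derived from the DMSO control wells, cut at about 28% in these data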;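 note: 0% = MITF dimer wells with DMSO only; inhibitors lower the bead chemiluminescence by keeping MITF from dimerizing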
AlphaScreen DR: AlphaScreen optical interference compounds, dose response, counter-screen, biochemical, HTS | IC50, µM | shares compounds with MITF inh | 480 compounds, 6% hits | AlphaScreen optical interference counterscreen, cell-free | AID 1259373, 2018; call rule not given here
AS interf ctr: AlphaScreen optical interference compounds, counter-screen for MITF inhibitor project, biochemical, triplicate | shares compounds with MITF inh | LysRS AlphaScreen counterscreen, signal interference | inhibition, % at 2.6 µM | 4,700 compounds, 7.6% hits | AID 1259376, 2018;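 active = inhibition above a cutoff derived from the DMSO control wells, cut at about 30% in these data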
Active calls of the source: *; x = no result given; ! = a repeat was not active.

SMILES	MITF inh	FBW7 activator	TEAD-YAP inh	GPR151 ag	MITF confirm	AS interf ctr	others
Cc1cc(NC(=O)CNCC2CCCO2)no1 (stereo unspecified)	54.5*	-0.2	8.5	-0.4	-1.5	7.0
C/C(=N/OCC(=O)Nc1sc2c(c1C#N)CCCC2)c1ccc(C)cc1	14.9	0.6	7.0	-1.1	x	x
COc1cccc(CN2CCN(C3CCCCCC3)CC2)c1	57.9*	0.0	8.6	0.0	6.1	-6.8
COc1ccc(OC)c(NC(=O)c2ccc3c(SCC(=O)O)c4c(nc3c2)CCC4)c1	-14.5	-0.2	1.9	-0.9	x	x
CNC(=O)c1ccc2c(c1)ncn2-c1ccc(C)cc1C	0.4	0.2	-24.7	-0.6	x	x
COc1ccc(OC)c(CN2CCN(C3CCCC3)CC2)c1	70.4*	0.0	5.4	-0.7	3.9	7.5
CC1CCCCC1Nc1ncnc2sccc12 (stereo unspecified)	64.3*	-0.1	7.4	3.1	2.0	1.6
CC(C)CC(NC(=O)c1ccc(Cl)cc1Cl)C(=O)O (stereo unspecified)	6.1	0.1	-1.2	-0.7	x	x
CCCN1CCC(NCCc2ccc(Cl)cc2)CC1	50.6*	0.0	4.8	-0.1	-0.1	0.9
CN1CCN(CCCOc2ccc(OCc3ccccc3)cc2)CC1	58.9*	0.0	-40.0	-0.6	3.0	4.9
O=C(CN1CCCCCCC1)N/N=C/c1ccc(F)c(Br)c1	57.1*	0.2	-9.5	-0.8	3.3	0.9
O=C(O)CNC(=O)Nc1ccccc1F	4.9	0.1	1.5	0.8	x	x
O=C(NCCCNc1ccc([N+](=O)[O-])cc1)c1ccccc1Br	4.7	-0.2	11.3	-0.4	x	x
O=C(c1ccc2c(=O)n(Cc3ccc(Cl)cc3)c(=S)[nH]c2c1)N1CCN(Cc2ccc3c(c2)OCO3)CC1	-8.3	-0.2	6.7	-0.9	x	x
O=C(CNCCCN1CCOCC1)Nc1ccccc1N1CCCCCC1	70.6*	-0.2	1.3	0.6	5.5	16.4
CCOc1ccc(OCC)c(S(=O)(=O)N2CCN(c3ccc(F)cc3)CC2)c1	17.5	0.1	5.5	-0.5	x	x
CC(CC(=O)Nc1ccccc1)NC1CCN(Cc2ccccc2)CC1 (stereo unspecified)	66.4*	0.0	-0.1	0.5	15.1	9.6
Fc1cccc(CN2CCN(Cc3ccc4ccccc4c3)CC2)c1	72.3*	0.0	1.5	0.0	10.5	20.8
O=S(=O)(Nc1ccccn1)c1ccc(N=Cc2ccc3c(c2)OCO3)cc1	74.3*	0.1	5.1	0.9	7.7	13.4
COC(=O)c1ccc(NC(=O)Cn2cnc3c(cnn3-c3ccccc3)c2=O)cc1	1.2	0.2	16.1	1.9	x	x
Cc1ccc(C(=O)Nc2sccc2C#N)cc1C	-7.7	0.4	-15.2	-9.7	x	x
CC(C)(c1ccc(O)c(N)c1)c1ccc(O)c(N)c1	73.6*	0.5	-0.5	0.1	7.6	33.0*
Cn1c(=O)[nH]c(=O)c2c1nc(Cl)n2CC(N)=O	82.3*	0.0	-1.2	0.2	2.2	9.6
O=C(COc1ccc(S(=O)(=O)N2CCCC2)cc1)Nc1ccccc1F	-2.2	-0.1	1.9	-0.1	x	x
CCN1CCN(CCOCCOc2ccc3ccccc3c2Cl)CC1	51.2*	-0.2	-4.0	-0.2	6.2	12.4
SMILES	MITF inh	FBW7 activator	TEAD-YAP inh	GPR151 ag	MITF confirm	AS interf ctr	others
CCCS(=O)(=O)N1CCN(C(C)CC)CC1 (stereo unspecified)	51.8*	-0.1	-2.5	2.3	-2.6	12.7
Cc1ccc(C(C)C)c(OS(=O)(=O)c2cn(C)c(=O)n(C)c2=O)c1	-0.1	-0.1	-8.8	1.7	x	x
Cc1ncn(-c2ccc(Nc3cc(-c4cccc(N5CCOCC5)c4)ccn3)cc2)n1	-11.8	-0.2	-11.4	1.3	x	x
Cc1cccc(C(C)(C)C)c1OCCCN1CCN(C)CC1	67.9*	-0.2	1.5	0.6	-11.3	-6.8
CC(=O)OCC1O[C@@H](n2cnc3c(=O)[nH]cnc32)C(OC(C)=O)C1OC(C)=O (stereo partly specified)	-12.2	-0.1	-3.0	1.4	x	x
O=C(c1ccc(-c2ccccc2)cc1)N1CCN(Cc2ccccc2C(F)(F)F)CC1	65.2*	0.1	-11.0	1.4	2.4	4.3
Cc1ccc(C(=O)/C=C/c2ccc(Br)o2)o1	67.1*	-0.6	-8.4	-0.7	20.7	-1.2
CCCCOCC(O)Cn1cnc2ccccc21 (stereo unspecified)	54.9*	0.2	-3.3	-1.2	21.3	18.5
Cc1ccc(OCCN2CC(C)OC(C)C2)c([N+](=O)[O-])c1 (stereo unspecified)	75.6*	0.0	-0.6	-1.8	15.9	-5.4
COc1cc2c(cc1OC)CN(CC(O)c1ccccc1)CC2 (stereo unspecified)	50.6*	-0.1	4.3	-0.9	-5.4	-1.2
CCc1ccc(CN2CCN(C(=O)CC(C)C)CC2)cc1	58.4*	0.3	4.6	0.5	0.8	9.4
Nc1ccccc1N=Cc1c(O)n(-c2ccccc2)c(=S)n(-c2ccccc2)c1=O	-3.4	0.0	-27.4	-3.6	x	x
O=C(O)c1cc(NN=C2CCCC2)ccc1Cl	71.8*	-0.6	-20.8	1.3	72.8*	0.7	AlphaScreen DR=>7.18
Cc1nc2ccccc2c(=O)n1NC(=O)c1cc([N+](=O)[O-])cc([N+](=O)[O-])c1	2.4	0.0	6.0	0.3	x	x
O=C(Cc1cccs1)N1CCN(c2ccc(-c3ccccn3)nn2)CC1	68.2*	-1.1	-11.3	-1.4	51.4*	100.5*
Cc1cccc(CN2CCN(CC3CC4C=CC3C4)CC2)c1 (stereo unspecified)	56.7*	0.1	-10.2	-2.0	6.8	18.6
O=C(CSc1nc2ccccc2c2nc(-c3ccc([N+](=O)[O-])cc3)nn12)c1ccc(Br)cc1	-21.5	0.4	-4.3	0.1	x	x
Cc1ccc(C)c(NC(=O)CC(NCCN)C(=O)O)c1 (stereo unspecified)	80.5*	-0.2	5.5	-0.4	35.6*	58.4*
CN(C)c1cccc(Nc2nc(C(=O)NC3CCN(Cc4ccccc4)CC3)cs2)c1	57.6*	-0.2	-10.9	-0.7	24.8	16.1
CSc1cccc(NC2=NS(=O)(=O)c3ccccc32)c1	2.5	0.0	12.4	-1.1	x	x
c1ccc(-n2cnc3c(Nc4ccc(N5CCOCC5)cc4)nc(-c4ccc(N5CCOCC5)nc4)nc32)cc1	2.9	0.2	2.2	0.2	x	x
